This is an account of results in PubChem BioAssay AID1345085 (National Center for Advancing Translational Sciences (NCATS), 2018).

SMILES strings stand for the structures. Inconclusive results are not listed. Calls of active or inactive are those of the source. Calls come from the whole dose curve; as a rule, active = well fitted cell-killing curve with a large enough effect; inconclusive = small, poorly fitted or top-dose-only effect, or effect the other way; inactive = no such curve, though single readings can be large or run the other way.
Potency is the fitted concentration of half-maximal effect.

For the assay, the system named is HeLa. Description: Confirmatory qHTS for gynecologic anti-cancer compounds from libraries of approved drugs and bioactive compounds. Note: nearly all actives have a fitted effect of over 55% in size. Particulars: gynecologic cancer cell panel viability, ATPlite luminescence, 48 h; series mostly up to 57.6 µM. The essentials:
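Seeding 1,000 cells per well preceded overnight (16 h) attachment, after which 48 h drug treatment across 57.5 uM–0.977 nM (11 points) was applied. Remaining cellular ATP, detected by ATPlite luminescence, defined IC50.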
As for `Cn1cnc([N+](=O)[O-])c1Sc1ncnc2nc[nH]c12`, the Potency is 4.85 µM (active). Take `O=C(O)C1(Cc2cccc(Nc3nccs3)n2)CCC(Oc2cccc(Cl)c2F)CC1` (centres undefined): the Potency is 1.22 µM (active). As for `Cc1cnc(Nc2ccc(F)cc2Cl)nc1-c1c[nH]c(C(=O)NC(CO)c2cccc(Cl)c2)c1` (centres undefined), the Potency was 9.68 µM (active). For `Cc1ccc(C(N)=O)cc1Nc1nccc(-c2cn(C(C)C)c3cnccc23)n1`, the Potency is 7.69 µM (active).

For `Cn1cnc2c(F)c(Nc3ccc(Br)cc3F)c(C(=O)NOCCO)cc21`, the Potency result is “inactive”. Turning to `CCC1=CC2CN(C1)Cc1c([nH]c3ccccc13)[C@@](C(=O)OC)(c1cc3c(cc1OC)N(C)[C@H]1[C@@](O)(C(=O)OC)[C@H](OC(C)=O)[C@]4(CC)C=CCN5CC[C@]31[C@@H]54)C2` (some centres undefined), the Potency was 0.0943 µM (active). For `Nc1nc(Cl)nc2c1ncn2C1OC(CO)C(O)C1F` (centres undefined), the Potency result is “inactive”. On to `CCCCN(CCCC)C(=O)CN1C[C@H](c2ccc3c(c2)OCO3)[C@@H](C(=O)O)[C@@H]1c1ccc(OC)cc1`, for which the Potency entry is “inactive”.

With `CC(C)C[C@H](NC(=O)[C@@H](NC(=O)c1cccc(-c2ccccc2)n1)[C@@H](C)O)B(O)O`, the Potency is 24.3 µM (active). `COCCOc1nc(-c2ccc(Cl)c(Cl)c2)n(-c2ccc(NC(=O)CCl)cc2)n1`: the Potency is 24.3 µM (active). As to `CNc1nccc(-c2cccnc2Oc2cc(C(=O)Nc3cccc(C(F)(F)F)c3)ccc2C)n1`, the Potency is 15.3 µM (active). As to `C[C@@H](Oc1cc(-c2cnn(C3CCNCC3)c2)cnc1N)c1c(Cl)ccc(F)c1Cl`, the Potency was 4.32 µM (active).

In the case of `Cc1nc(N)ncc1-c1nc(N2CCOCC2)c2sc(C(C)(C)O)cc2n1`, the Potency is 1.72 µM (active).

In the case of `Nc1cccc(-c2cc3c(Oc4cccc(O)c4)ncnc3[nH]2)c1`, the Potency is 9.68 µM (active).

Regarding `CC(C)n1c(/C=C/[C@@H](O)C[C@@H](O)CC(=O)O)c(-c2ccc(F)cc2)c2ccccc21`, the Potency was 5.44 µM (active). Consider `CN1CCCC(n2nc(Cc3ccc(Cl)cc3)c3ccccc3c2=O)CC1` (centres undefined), for which the Potency result was “inactive”. `C[C@]12CCC(=O)C=C1[C@@H]1C[C@@H]1[C@H]1[C@@H]3[C@@H]4C[C@@H]4[C@@]4(CCC(=O)O4)[C@@]3(C)CC[C@@H]12`: the Potency was 4.85 µM (active). `COc1cccc2c1C(=O)c1c(O)c3c(c(O)c1C2=O)C[C@@](O)(C(=O)CO)C[C@@H]3O[C@H]1C[C@H](N)[C@H](O[C@@H]2CCCCO2)[C@H](C)O1`: the Potency is 12.2 µM (active). Regarding `CC[C@@]1(O)C(=O)OCc2c1cc1n(c2=O)Cc2c-1nc1ccccc1c2/C=N/OC(C)(C)C`, the Potency is 7.69 µM (active). With `CCCCc1oc2ccc(NS(C)(=O)=O)cc2c1C(=O)c1ccc(OCCCN(CCCC)CCCC)cc1`, the Potency was 24.3 µM (active). Consider `Cc1[nH]c2ccccc2c1CCNCc1ccc(/C=C/C(=O)NO)cc1`, for which the Potency was 0.432 µM (active). On to `COc1cc2c(Oc3ccc(-c4cnc(Nc5ccc(F)cc5)n(C)c4=O)cc3F)ccnc2cc1OCCCN1CCOCC1`, for which the Potency is 21.7 µM (active). Under `COc1cc(N2CCC(N3CCN(C)CC3)CC2)ccc1Nc1ncc(Cl)c(Nc2ccccc2S(=O)(=O)C(C)C)n1` stands 0.769 µM (active); under `Nc1ccc(C(=O)Nc2cccc(-c3nc(N4CCOCC4)c4oc5ncccc5c4n3)c2)cn1`, 7.69 µM (active). As for `CCN(CC)CCOc1ccc(/C(=C(\Cl)c2ccccc2)c2ccccc2)cc1`, the Potency is 79.4 µM (active).

For the compound `CN1CCN(CCOc2cc(OC3CCOCC3)c3c(Nc4c(Cl)ccc5c4OCO5)ncnc3c2)CC1`, the Potency result was “inactive”. With `Fc1cc(-c2cccc3ncc(-c4cnn(C5CCNCC5)c4)nc23)cc(F)c1CN1CCOCC1`, the Potency is 24.3 µM (active). With `COc1cc2c(c(OC)c1OC)-c1ccc(OC)c(=O)cc1[C@@H](NC(C)=O)CC2` the figure was 0.178 µM (active); with `Cc1ccc(C(=O)N(CCCN)C(c2nc3cc(Cl)ccc3c(=O)n2Cc2ccccc2)C(C)C)cc1` (centres undefined), 0.0172 µM (active); with `CN(C)C/C=C/C(=O)Nc1cc2c(Nc3ccc(F)c(Cl)c3)ncnc2cc1OC1CCOC1` (centres undefined), 24.3 µM (active).

Take `O=C(NOCC1CC1)c1ccc(F)c(F)c1Nc1ccc(I)cc1Cl`: the Potency was 9.68 µM (active). As for `Cc1nc(Nc2n[nH]c3c2CN(C(=O)NC(CN(C)C)c2ccccc2)C3(C)C)c2sccc2n1` (centres undefined), the Potency is 3.06 µM (active). `CC(Oc1ccc2[nH]nc(/C=C/c3cnn(CCO)c3)c2c1)c1c(Cl)cncc1Cl` (centres undefined): the Potency was 0.172 µM (active). Under `CN(C[C@@H]1COCCO1)S(=O)(=O)Nc1ccc2ccc3ncc(-c4cnn(C)c4)cc3c(=O)c2c1` stands 5.44 µM (active).
